Assay outcomes: PubChem BioAssay, National Center for Advancing Translational Sciences (NCATS)
Shown are actives, neighbours in structure and some others; about 10% of the full set was active somewhere.
PNC inhibitor – High Content Assay for Compounds that inhibit the Assembly of the Perinucleolar Compartment | PC3M PTB-GFP, PNC prevalence imaging, 16 h; hits give low values | activity change (PNC), negative = inhibition, % at 10 µM | hit rate 3.1% among 140,000 | AID 2417, 2010;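 active means readout at or below -70, meaning at least 70% loss of cells showing the perinucleolar compartment, a nuclear body marking cancer cells; inconclusive means readout between -30 and a set limit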;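 further: plate controls were DMSO wells for no effect and camptothecin positive control wells for full effect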
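PC3M cells stably expressing PTB-GFP, 750–1000 cells/well, treated 16 h at 37 °C with compound (23 nl of library stock), in duplicate. After paraformaldehyde fixation and Hoechst stain, imaged at 20x; PNC prevalence scored by image analysis.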
ALDH1A1 inh – qHTS Assay for Inhibitors of Aldehyde Dehydrogenase 1 (ALDH1A1); Aldehyde dehydrogenase 1A1 (Homo sapiens), P00352; Purified ALDH1A1, NADH fluorescence, propionaldehyde substrate; Potency, µM (titrated, usually from 75.3 µM), for inactives: at the top dose activity, negative = inhibition, actives largely listed as inhibitors; hit rate 7.3% among 220,000; AID 1030, 2008;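 further: potency means the concentration at half of the fitted maximal effect; plate controls were no enzyme wells and a reference inhibitor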
Lamin A splicing – qHTS Assay for Modulators of Lamin A Splicing; Potency, µM (titrated, usually from 46.1 µM), without a hit: top-dose ratio change, negative = inhibition, usual class: inhibitors; HeLa LMNA splicing GFP/RFP minigene ratio, 48 h; hit rate 0.01% among 200,000; active means well fitted inhibition curve with a large enough effect in the signal ratio, with a control signal flat, not every such curve was filed as active; inconclusive means small, poorly fitted or top-dose-only effect, or effect the other way, or a change in a side signal; the % refers to the signal ratio; further: potency means the concentration at half of the fitted maximal effect
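S3 HeLa stable clones carrying a lamin A-EGFP splicing minigene plus DsRed2 were seeded at 600 cells/well in Opti-MEM with 2% FBS, pin-dosed and incubated 48 h at 37°C. Acumen cytometry (488 nm) gave the GFP/RFP total-intensity ratio.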
HPGD block – qHTS Assay for Inhibitors of HPGD (15-Hydroxyprostaglandin Dehydrogenase); 15-hydroxyprostaglandin dehydrogenase [NAD(+)] (Homo sapiens), P15428; purified HPGD, NADH fluorescence kinetic, PGE2 substrate; Potency, µM, for the others: top-dose activity change, negative = inhibition, actives largely listed as inhibitors; hit rate 4.3% among 150,000; AID 894, 2007; further: potency means the concentration at half of the fitted maximal effect
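20 nM HPGD preincubated 15 min at room temperature with compound in 50 mM Tris-HCl pH 8, 0.01% Tween 20. Started with 1 mM NAD+ and 30 uM prostaglandin E2; NADH fluorescence (360/450 nm) read 5 times over 30-s intervals, last minus first.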
ALOX12 inhib – qHTS Assay for Inhibitors of 12-hLO (12-human lipoxygenase); Potency, µM (series often up to 57.1 µM), for the others: at the highest dose activity change, negative = inhibition, usual class: inhibitors; Polyunsaturated fatty acid lipoxygenase ALOX12 (Homo sapiens), P18054; hit rate 0.12% among 150,000; purified 12-hLO, xylenol orange hydroperoxide absorbance; active means well fitted inhibition curve with a large enough effect; inconclusive means small, poorly fitted or top-dose-only effect; further: potency means the concentration at half of the fitted maximal effect; nearly all actives have a fitted effect of over 55% in size
Target sequence (P18054 whole entry, looked up): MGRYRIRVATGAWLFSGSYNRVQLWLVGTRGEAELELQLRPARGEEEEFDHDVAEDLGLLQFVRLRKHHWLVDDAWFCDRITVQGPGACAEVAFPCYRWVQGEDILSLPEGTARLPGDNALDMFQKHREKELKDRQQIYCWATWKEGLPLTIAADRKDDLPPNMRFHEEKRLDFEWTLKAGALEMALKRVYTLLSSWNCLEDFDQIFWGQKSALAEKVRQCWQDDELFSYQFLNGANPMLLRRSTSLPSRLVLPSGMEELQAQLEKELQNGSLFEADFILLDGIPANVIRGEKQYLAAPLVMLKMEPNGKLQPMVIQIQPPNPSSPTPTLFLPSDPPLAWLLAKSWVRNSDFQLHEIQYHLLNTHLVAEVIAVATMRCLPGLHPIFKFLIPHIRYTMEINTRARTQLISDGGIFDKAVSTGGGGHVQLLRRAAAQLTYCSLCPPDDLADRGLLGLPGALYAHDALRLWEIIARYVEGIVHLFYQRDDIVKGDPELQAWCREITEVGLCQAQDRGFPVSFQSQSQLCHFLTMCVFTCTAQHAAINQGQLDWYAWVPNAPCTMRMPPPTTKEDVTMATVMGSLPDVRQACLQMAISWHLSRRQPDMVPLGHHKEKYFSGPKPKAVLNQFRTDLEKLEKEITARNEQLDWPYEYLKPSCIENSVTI
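Lipoxygenase turnover measured by absorbance at 573 and 405 nm after Fe-XO development. Human 12hLO 150 nM, arachidonate 40 uM, pH 7.0 Hepes buffer with detergent; 15 min compound preincubation, 30 min reaction.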
An asterisk follows results filed as active; ? = inconclusive; . = no result given; [ ] = remark or other dose. Unless noted, the call rests on the fitted dose curve; in most records, active means well fitted inhibition curve with a large enough effect (not every such curve was filed as active); inconclusive means small, poorly fitted or top-dose-only effect, or another doubt; inactive means no such curve, though single readings can be large or run the other way. Unless noted, on the % scale 0 is the no-effect control and ±100 the full control effect.

SMILES	PNC inhibitor	ALDH1A1 inh	Lamin A splicing	HPGD block	ALOX12 inhib
CCCCCCS(=O)[C@H]1CS(=O)(=O)C[C@@H]1S(=O)CCCCCC (stereo partly specified)	59	?	?	13µM*	-8%
COC(=O)c1c(NC(=O)CSc2ncnc3c2cnn3-c2ccccc2Cl)sc2c1CCCC2	-18	?	?	-16%	-1%
NC(=O)N/N=C\c1cc(Br)ccc1O	7	-3%	-13%	-21%	1%
Nc1nc(SCC(=O)O)[nH]c(=O)c1N	.	-12%[13.5 µM]	.	-10%	0%[11.4 µM]
CCOc1ccc2nc(SCC(=O)c3cccs3)sc2c1	?	13µM*	?	5µM*	-1%
CCc1ccc2c(c1)[C@H]1OCC[C@H]1[C@@H](c1cccs1)N2	-109*	-2%	?	-20%	0%
O=C(NC(=S)Nc1ccc(N2CCOCC2)c(Cl)c1)c1cncc(Br)c1	?	7.9µM*	?	22µM*	-29%
Cc1noc(C)c1COc1ccc(CC(=O)NCc2ccccc2)cc1	.	14%	.	.	.
Cc1cc(Br)c(NC(=O)CCl)c(Br)c1	-89*	-16%	?	-22%	5%
O=C(Nc1ccc(N2CCOCC2)nc1)c1ccccc1Cl	.	7%	.	.	.
COc1ccc(N2C(=O)[C@@H]3[C@H](C2=O)[C@H]2c4ccccc4C=CN2[C@@H]3C(=O)Nc2ccccc2)cc1	22	25µM*	6%	-22%	-7%
O=C(Nc1ccc(S(=O)(=O)N2CCCC2)cc1)c1ccc2c(=O)n3c(nc2c1)CCCCC3	?	?	?	-12%	2%
O=C(CCCOc1ccccc1)N1CCCc2ccccc21	-6	-7%	0%	-9%	-4%
Cc1cccc(-c2nc3nc(C)cc(NC(C)c4ccccc4)n3n2)c1 (stereo unspecified)	.	.	-7%[46 µM]	.	.
COCCCNCCOCCOc1ccccc1-c1ccccc1	-17	-1%	0%	-1%	-1%
Cc1ccc([N+](=O)[O-])c(OCCN2CCC(Cc3ccccc3)CC2)c1	.	32µM*	7%[46 µM]	.	.
CCOc1ccc(NC(=O)C(C)n2c(=O)cc(-c3ccccc3)c3c(C)nn(C)c32)cc1 (stereo unspecified)	.	.	9%[46 µM]	.	.
CN(Cc1cc2ccccc2[nH]c1=O)S(C)(=O)=O	32	5%	2%	-14%	0%
C/C(CC(=O)Nc1cc(Cl)ccc1Cl)=N\NC(=O)c1ccccc1Br	.	?	0%[46 µM]	.	.
C=C1C(=O)C=C2CN(C(=O)c3ccccc3)[C@@](Cc3ccc(F)cc3)(C(=O)OC)[C@@H]12	-119*	-1%	?	16µM*	-5%
Cc1cc(C)n(-c2ccc(C(=O)NC(C)C)cc2)n1	-2	-6%	1%	20µM*	-6%
CCCCNC(=S)N=Nc1c(O)n(Cc2ccccc2)c2ccccc12	39	20µM*	-18%	.	-6%
Cn1cccc1/C=C1\Cc2ccccc2C1=O	.	11µM*	.	.	.
COc1cccc(C(=O)Nc2ccc(NC(C)=O)cn2)c1	-116*	4%	-6%	-13%	2%
N=c1oc2ccccc2cc1-c1nc2ccccc2c(=O)[nH]1	-25	?	-5%	-14%	-10%
SMILES	PNC inhibitor	ALDH1A1 inh	Lamin A splicing	HPGD block	ALOX12 inhib
COc1cc(OC)c(NC(=O)COCc2cc(-c3cccs3)on2)cc1Cl	.	.	0%[46 µM]	.	.
N=C(N)c1ccc(O)cc1	.	4%	?	.	.
O=C(NC1=NCCS1)c1ccc2c(c1)C(=O)N(Cc1ccco1)C2=O	?	16µM*	-2%	-15%	-6%
CCOC(=O)c1ccc(N=C2C(=S)N(c3ccc(C(=O)OCC)cc3)C(=N)N2/N=C/c2ccccc2)cc1	-86*	2µM*	5%	22µM*	-5%
CCOC(=O)C1=C(C)NC(=O)NC1c1ccc(OCC(=O)Nc2ccccc2)c(OC)c1 (stereo unspecified)	22	-11%	-6%	-19%	4%
CCN(CC(=O)Nc1ccc2c(c1)CCC2)Cc1nc2ccccc2c(=O)[nH]1	-3	14µM*	-12%	-24%	-2%
Cc1ccc(CSc2nnc(-c3ccc(S(=O)(=O)N4CCCC4)cc3)o2)cc1	-92*	2%	-1%	-7%	-1%
Cc1ccc(C)c(-n2nnnc2SCC(=O)NNC(=O)c2ccco2)c1	.	8.9µM*	-4%[46 µM]	.	.
Cc1ccc(C(=O)N2CCOCC2)cc1Cl	24	6%	1%	?	-1%
Cc1cc(C)cc(NC(=O)CN2CCc3ccccc3C2)c1	-14	-3%	-5%[0.0737 µM]	3%	7%
O=C1C2CC=C(Cl)CC2C(=O)N1CN(Cc1ccco1)CN1C(=O)C2CC=C(Cl)CC2C1=O (stereo unspecified)	-96*	?	4%	-10%	-16%
COc1cccc(N2CCN(c3ncnc4c3c(-c3ccccc3)cn4-c3ccc(C)cc3)CC2)c1	.	.	0%[46 µM]	.	.
CCc1cc2c(=O)n(Cc3ccco3)c(SCc3c(C)noc3C)nc2s1	?	22µM*	?	-12%	-3%
C=CCN(CC=C)S(=O)(=O)c1ccc(NC(=S)NC(=O)c2ccc(-c3ccccc3)cc2)cc1	21	3.2µM*	-13%	?	?
Cc1cc(=O)[nH]c(SCc2nc3ccccc3n2Cc2ccccc2)n1	?	1%	-1%	28µM*	-4%
Cc1nn2c(COc3ccc(NC(=O)C(C)C)cc3)nnc2c2ccccc12	.	-6%	.	.	.
O=[N+]([O-])c1ccc(/C=N/n2c(C3CCCCC3)n[nH]c2=S)cc1	6	-2%	5%	4.5µM*	-7%
Cc1cccc(COCC(Cc2ccccc2)N2CCN(C(=O)c3ccc(C(F)(F)F)cc3)CCC2=O)c1 (stereo unspecified)	-80*	-3%	?	-17%	-4%
COc1ccc(S(=O)(=O)N2CCC(C(=O)Nc3ccccc3C)CC2)c2cccnc12	-16	22µM*	11%	-18%	3%
CCOC(=O)c1sc2ccccc2c1S(=O)(=O)N1CCN(c2cccc(C)c2C)CC1	.	.	-13%[46 µM]	.	.
COc1ccnc(CSC(N)=Nc2ccccc2C(F)(F)F)c1	10	-3%	-9%	-17%	2%
CCOC(=O)c1c(C)[nH]c(C)c1S(=O)(=O)N1CCC(C(=O)N2CCN(c3ccc(Cl)cc3)CC2)CC1	.	.	3%[46 µM]	.	.
Oc1ccc(/C=N/NC(=S)NC2CC3CCC2C3)cc1 (stereo unspecified)	.	7.1µM*	11%[46 µM]	.	.
Cc1ccc(N/N=C/c2cccnc2)cc1	-3	?	?	-13%	-12%
Cc1cc(/C=C2\NC(=S)NC2=O)c(C)n1-c1cccnc1	.	23%	.	.	.
Cc1ccc(CNC(=O)C(=O)NCC(c2ccc3c(c2)OCO3)N2CCOCC2)cc1 (stereo unspecified)	.	.	6%[46 µM]	.	.
Cc1oc2ncn(C)c(=O)c2c1C(=O)NCCCN(Cc1ccccc1)C(C)C	.	.	8%[46 µM]	.	.
